Pf growth 96h: P. falciparum growth inhibition at 96 hour, primary screen for plastid delayed-death inhibitors; P. falciparum luciferase reporter growth, 96 h; Potency, µM (titrated, usually from 28.7 µM), most hits filed as inhibitors; 6.9% of 320,000 active; active means well fitted inhibition curve with a large enough effect; inconclusive means small, poorly fitted or top-dose-only effect, or another doubt; inactive means no such curve, though single readings can be large or run the other way
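Readout is luminescence from an integrated firefly luciferase in P. falciparum. Red cells, 2% hematocrit and 0.05% parasitemia final, were cultured with compound through two parasite generations (96 hours) at 37 C, 5% CO2.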
NS1 function inh: blocks influenza NS1 protein function. Potency, µM (highest dose often 46.1 µM). AID 2326. 0.4% of 270,000 active; further: actives are rising curves; nearly all actives have a fitted effect of over 50% in size
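OD600 was taken as the measure of yeast growth restored by compound in an NS1-expressing S. cerevisiae strain. Cells had been washed out of glucose medium and diluted 1:100 into galactose -URA medium, pH 6.0.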
Shiga toxin inh: Shiga toxin inhibition | 9.2% of 290,000 active | Vero cells, Shiga toxin protein synthesis inhibition reporter | inhibition, % at 38.7 µM; in the data active means inhibition mostly above about 28%, no sharp cut-off; inactive means mostly below about 43%
CHX counter: affects cycloheximide protein synthesis inhibition readout, counter-screen. cell reporter, cycloheximide protein synthesis inhibition counterscreen. max response, %. 12% of 300,000 active. AID 2314; in the data active means max response mostly above about 13%, no sharp cut-off; inactive means mostly below about 14%; further: read at 38.3 µM for the half of the compounds with a filed dose
Pf growth 48h: P. falciparum growth inhibition at 48 hours (one generation). AID 504832. 5.9% of 310,000 active. Potency, µM (series often up to 28.7 µM), hits mostly inhibitors. P. falciparum luciferase growth in erythrocytes, 48 h; active means well fitted inhibition curve with a large enough effect; inconclusive means small, poorly fitted or top-dose-only effect, or another doubt; inactive means no such curve, though single readings can be large or run the other way
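Read-out is firefly luciferase luminescence from an integrated reporter in P. falciparum, so falling signal marks reduced parasite growth. Infected erythrocytes were at 2% hematocrit and 0.1% parasitemia (final) in Albumax-supplemented RPMI 1640.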
SARS PLpro yeast: SARS-CoV PLP inhibition in yeast; S. cerevisiae expressing SARS-CoV PLpro, growth rescue; Potency, µM (titrated, usually from 32.9 µM), hits mostly activators; 0.19% of 330,000 active; AID 485353; further: nearly all actives have a fitted effect of over 55% in size
Hits are given with their value; n = inactive; u = inconclusive; x = not tested or not shown; + = active, no number. Sampled rows, rich in hits. Any-hit rate of the full collection: about 21%. Unless noted, the call rests on the fitted dose curve.

SMILES | Pf growth 96h | NS1 function inh | Shiga toxin inh | CHX counter | Pf growth 48h | SARS PLpro yeast
O=[N+]([O-])/C(=C\Nc1ccc(F)cc1F)S(=O)(=O)c1ccccc1 | n | n | n | n | n | n
COC(=O)COc1ccc(S(=O)(=O)Nc2ccc(NC(C)=O)cc2)cc1C | n | n | n | n | n | n
COc1ccc2c(C)cc(=O)oc2c1C | 5.9µM | n | n | n | x | n
O=S(=O)(c1ccc(-c2ccccn2)s1)N1CCC2(CC1)OCCO2 | n | n | n | n | n | n
COc1cc(/C=N/NC(=O)C(Cc2c[nH]c3ccccc23)NC(=O)OCC(C)C)cc([N+](=O)[O-])c1O (stereo unspecified) | 12µM | n | n | n | n | n
O=C(CNCc1cccs1)Nc1ccc(S(=O)(=O)N2CCCCC2)cc1 | n | x | n | n | n | n
Cc1ccc(-n2c(N)c(C(=O)Nc3c(C)n(C)n(-c4ccccc4)c3=O)c3nc4ccccc4nc32)cc1C | u | n | n | n | 10µM | n
Cc1[nH]nc2c1C1(C(=O)N(Cc3ccc(Cl)cc3)c3ccccc31)C(C#N)=C(N)O2 (stereo unspecified) | n | n | n | n | 13µM | n
CCOC(=O)CNC(=O)C1(/C=C/c2ccccc2)CC(=O)N1c1ccc(OC)cc1 (stereo unspecified) | u | n | n | n | 10.4µM | n
COc1cc2nc(N3CCN(C(=O)[C@H]4COc5ccccc5O4)CC3)nc(N)c2cc1OC | 3.7µM | n | n | n | 3.7µM | n
CCOC(=O)c1sc(NC(=O)CSc2ncccn2)nc1C | 13µM | n | 41 | n | n | n
OCC[C@H]1C[C@H](O)[C@@H](O)[C@@]2(CCCc3ccccc3O2)O1 | n | x | x | x | n | n
O=S(=O)(c1ccc(-c2csc(-c3cccnc3)n2)cc1)N1CCOCC1 | n | x | n | n | u | n
O=C(Nc1ccc(/C=C/c2nc3ccccc3o2)cc1)c1c(F)cccc1F | n | n | + | 28 | n | n
O=C(O)c1ccc(N/N=C/c2c(F)cccc2Cl)cc1 | n | n | n | n | x | n
O=C(N/C=C\n1cnc2cc(C(F)(F)F)ccc21)c1ccc([N+](=O)[O-])cc1 | n | n | n | n | u | n
Cc1cccn2cc(COc3cccc([N+](=O)[O-])c3)nc12 | n | n | 61.1 | 21.7 | n | n
N#Cc1cc([N+](=O)[O-])cnc1Nc1ccccc1 | n | n | n | n | n | n
CCCCN1CC(O)=C(c2nc3ccccc3[nH]2)C1=N | n | n | n | 47.1 | n | n
CC(NC(=O)Cc1cccs1)c1ccc2c(c1)OCO2 (stereo unspecified) | u | n | n | n | n | n
COc1ccc2nc(N3CCC(O)CC3)c(C#N)cc2c1 | n | n | n | 35.7 | n | n
N#Cc1cc(-c2ccccc2)[nH]c1-c1nccc2ccccc12 | u | n | n | n | n | n
COc1cccc(C=N[C@@H](CO)[C@@H](O)c2ccc([N+](=O)[O-])cc2)c1O | n | n | n | n | n | n
CC1CCC2(CC1)NC(=O)N(CC(=O)NC(=O)NC1CCCC1)C2=O (stereo unspecified) | 13.1µM | n | n | n | n | n
CCOc1ccc(NC(=O)CSc2ncn[nH]2)cc1 | 12µM | n | n | 18 | n | n
SMILES | Pf growth 96h | NS1 function inh | Shiga toxin inh | CHX counter | Pf growth 48h | SARS PLpro yeast
CC(C)Oc1cccc(C(=O)C2CCCN(C(=O)c3ccoc3)C2)c1 (stereo unspecified) | n | n | 26 | 16 | n | n
Cc1ccc(CSc2n[nH]c(N)n2)cc1 | n | n | n | 22.4 | n | n
Cc1ccc(C(=O)NCCC(=O)N2CCCC2)cc1 | n | n | 40.9 | 37.5 | n | n
CC(C)NC(=O)c1ccc(C(C)C)cc1 | n | n | n | 18 | n | n
COCC(C)NC(=O)c1cc(-c2ccc(O)cc2)on1 (stereo unspecified) | n | n | n | 36 | x | u
Cc1ccccc1NS(=O)(=O)c1nnc(NC(=O)c2ccccc2C)s1 | n | n | n | n | n | n
CC(C)c1nc(C#N)c(NN)o1 | n | n | 116.1 | 49.3 | n | n
Cc1ccc(-n2nc3c(c2NC(=O)c2ccc4c(c2)OCO4)CS(=O)(=O)C3)c(C)c1 | 11.7µM | n | n | n | n | n
CCCCNc1c(-c2ccc(-c3ccc(C(C)=O)cc3)c(OC)c2)nc2cnccn12 | u | x | x | x | 9.3µM | n
